Reference: the supplement of paper PMC11732987, “Enantioselective OTUD7B fragment discovery through chemoproteomics screening and high-throughput optimisation” (Communications Chemistry, 2025)

Key:
Assay in all cases: log2 ratio of Biotin-Ahx-Ub-VS probe labelling (fragment/DMSO); higher = less target engagement (more negative = stronger competition), active = hit call of the paper (q ≤ 0.05, log2 ratio ≤ -1)
Details in all cases: compound concentration: 200 uM; treatment time: 3 h
[1] = biological target: USP34 (UniProt Q70CQ2)
Outline: (§1)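 Average log2 ratios of fragment over vehicle were obtained by unpaired t-test from global-median-normalised Spectronaut label-free quantities. Proteins with ≥2 unique peptides were included. HEK293T lysate (495 µg per sample) was treated in triplicate with fragment at 200 µM or vehicle for 3 h, then with Biotin-Ahx-Ub-VS at 0.5 µM final for 1 h, and labelled DUBs were NeutrAvidin-enriched and run by diaPASEF LC-MS/MS.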

[2] = biological target: T1, USP36 (UniProt Q9P275)
T1 sequence (whole entry): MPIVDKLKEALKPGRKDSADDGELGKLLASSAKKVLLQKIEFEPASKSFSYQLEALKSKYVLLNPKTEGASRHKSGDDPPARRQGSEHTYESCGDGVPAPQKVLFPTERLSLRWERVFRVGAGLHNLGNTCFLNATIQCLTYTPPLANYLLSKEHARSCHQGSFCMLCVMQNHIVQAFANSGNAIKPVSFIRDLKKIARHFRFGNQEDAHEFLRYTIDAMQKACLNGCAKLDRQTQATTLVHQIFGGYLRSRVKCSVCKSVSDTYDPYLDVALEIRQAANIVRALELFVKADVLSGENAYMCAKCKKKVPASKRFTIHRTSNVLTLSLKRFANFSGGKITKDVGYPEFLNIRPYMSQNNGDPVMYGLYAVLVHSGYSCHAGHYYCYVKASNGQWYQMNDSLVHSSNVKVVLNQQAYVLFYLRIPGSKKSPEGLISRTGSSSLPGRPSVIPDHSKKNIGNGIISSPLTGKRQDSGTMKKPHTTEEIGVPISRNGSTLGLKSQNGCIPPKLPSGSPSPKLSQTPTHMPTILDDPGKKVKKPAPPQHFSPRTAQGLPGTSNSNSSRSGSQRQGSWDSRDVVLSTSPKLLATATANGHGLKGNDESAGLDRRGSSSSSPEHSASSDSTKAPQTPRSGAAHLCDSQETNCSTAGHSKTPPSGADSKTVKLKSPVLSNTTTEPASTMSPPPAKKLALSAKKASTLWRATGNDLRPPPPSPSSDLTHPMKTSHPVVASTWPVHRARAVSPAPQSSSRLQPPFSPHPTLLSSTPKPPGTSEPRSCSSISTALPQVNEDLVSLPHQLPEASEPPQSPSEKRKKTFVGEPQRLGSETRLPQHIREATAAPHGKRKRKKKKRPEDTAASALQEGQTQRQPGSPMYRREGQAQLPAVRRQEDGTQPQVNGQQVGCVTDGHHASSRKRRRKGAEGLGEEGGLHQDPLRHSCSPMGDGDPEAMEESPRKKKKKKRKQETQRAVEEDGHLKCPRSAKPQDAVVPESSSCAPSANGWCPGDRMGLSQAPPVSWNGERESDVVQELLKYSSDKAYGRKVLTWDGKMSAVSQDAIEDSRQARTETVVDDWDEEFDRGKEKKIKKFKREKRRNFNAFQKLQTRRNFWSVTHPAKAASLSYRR
Outline: as §1

[3] = biological target: T2, USP38 (UniProt Q8NB14)
T2 sequence (whole entry): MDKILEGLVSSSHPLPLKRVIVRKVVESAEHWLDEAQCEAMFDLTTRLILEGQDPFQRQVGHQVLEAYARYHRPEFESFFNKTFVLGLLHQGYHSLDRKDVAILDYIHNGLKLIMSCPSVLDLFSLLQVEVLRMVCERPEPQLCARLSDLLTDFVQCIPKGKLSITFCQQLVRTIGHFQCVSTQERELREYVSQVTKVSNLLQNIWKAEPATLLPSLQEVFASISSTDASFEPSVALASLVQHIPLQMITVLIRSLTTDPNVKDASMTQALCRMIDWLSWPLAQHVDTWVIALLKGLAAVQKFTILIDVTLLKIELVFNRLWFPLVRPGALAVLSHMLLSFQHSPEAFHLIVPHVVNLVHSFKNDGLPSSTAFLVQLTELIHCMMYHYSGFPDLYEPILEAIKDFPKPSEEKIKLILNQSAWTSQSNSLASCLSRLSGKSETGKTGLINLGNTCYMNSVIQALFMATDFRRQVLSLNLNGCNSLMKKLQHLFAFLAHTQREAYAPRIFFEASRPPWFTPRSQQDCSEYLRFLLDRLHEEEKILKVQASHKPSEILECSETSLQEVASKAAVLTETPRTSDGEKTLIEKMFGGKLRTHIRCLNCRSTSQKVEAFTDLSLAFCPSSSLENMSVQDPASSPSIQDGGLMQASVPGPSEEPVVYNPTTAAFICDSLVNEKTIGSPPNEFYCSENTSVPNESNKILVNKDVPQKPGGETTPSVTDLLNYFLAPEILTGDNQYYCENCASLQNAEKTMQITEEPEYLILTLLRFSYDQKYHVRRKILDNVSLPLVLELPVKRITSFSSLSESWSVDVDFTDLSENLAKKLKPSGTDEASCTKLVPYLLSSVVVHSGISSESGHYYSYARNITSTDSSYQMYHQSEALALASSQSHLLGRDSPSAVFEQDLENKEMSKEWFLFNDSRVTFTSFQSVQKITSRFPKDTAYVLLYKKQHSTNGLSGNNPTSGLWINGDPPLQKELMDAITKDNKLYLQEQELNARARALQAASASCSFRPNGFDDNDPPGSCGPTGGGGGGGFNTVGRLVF
Outline: as §1

[4] = biological target: T3, USP39 (UniProt Q53GS9)
T3 sequence (whole entry): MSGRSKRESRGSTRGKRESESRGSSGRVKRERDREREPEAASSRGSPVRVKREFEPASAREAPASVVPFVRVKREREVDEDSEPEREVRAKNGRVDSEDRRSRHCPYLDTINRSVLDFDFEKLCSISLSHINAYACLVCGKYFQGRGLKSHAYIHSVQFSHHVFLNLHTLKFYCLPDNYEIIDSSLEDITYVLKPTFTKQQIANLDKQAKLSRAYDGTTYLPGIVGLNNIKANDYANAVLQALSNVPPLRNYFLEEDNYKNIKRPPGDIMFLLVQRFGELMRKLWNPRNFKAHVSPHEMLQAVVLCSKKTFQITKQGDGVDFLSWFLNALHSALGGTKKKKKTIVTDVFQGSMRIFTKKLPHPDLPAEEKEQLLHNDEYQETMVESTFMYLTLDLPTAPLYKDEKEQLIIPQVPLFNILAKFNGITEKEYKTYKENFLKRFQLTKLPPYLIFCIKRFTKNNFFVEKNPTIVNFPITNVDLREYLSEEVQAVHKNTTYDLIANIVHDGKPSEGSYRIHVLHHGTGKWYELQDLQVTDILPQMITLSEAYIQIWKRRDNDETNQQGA
Outline: as §1

[5] = biological target: T4, USP4 (UniProt Q13107)
T4 sequence (whole entry): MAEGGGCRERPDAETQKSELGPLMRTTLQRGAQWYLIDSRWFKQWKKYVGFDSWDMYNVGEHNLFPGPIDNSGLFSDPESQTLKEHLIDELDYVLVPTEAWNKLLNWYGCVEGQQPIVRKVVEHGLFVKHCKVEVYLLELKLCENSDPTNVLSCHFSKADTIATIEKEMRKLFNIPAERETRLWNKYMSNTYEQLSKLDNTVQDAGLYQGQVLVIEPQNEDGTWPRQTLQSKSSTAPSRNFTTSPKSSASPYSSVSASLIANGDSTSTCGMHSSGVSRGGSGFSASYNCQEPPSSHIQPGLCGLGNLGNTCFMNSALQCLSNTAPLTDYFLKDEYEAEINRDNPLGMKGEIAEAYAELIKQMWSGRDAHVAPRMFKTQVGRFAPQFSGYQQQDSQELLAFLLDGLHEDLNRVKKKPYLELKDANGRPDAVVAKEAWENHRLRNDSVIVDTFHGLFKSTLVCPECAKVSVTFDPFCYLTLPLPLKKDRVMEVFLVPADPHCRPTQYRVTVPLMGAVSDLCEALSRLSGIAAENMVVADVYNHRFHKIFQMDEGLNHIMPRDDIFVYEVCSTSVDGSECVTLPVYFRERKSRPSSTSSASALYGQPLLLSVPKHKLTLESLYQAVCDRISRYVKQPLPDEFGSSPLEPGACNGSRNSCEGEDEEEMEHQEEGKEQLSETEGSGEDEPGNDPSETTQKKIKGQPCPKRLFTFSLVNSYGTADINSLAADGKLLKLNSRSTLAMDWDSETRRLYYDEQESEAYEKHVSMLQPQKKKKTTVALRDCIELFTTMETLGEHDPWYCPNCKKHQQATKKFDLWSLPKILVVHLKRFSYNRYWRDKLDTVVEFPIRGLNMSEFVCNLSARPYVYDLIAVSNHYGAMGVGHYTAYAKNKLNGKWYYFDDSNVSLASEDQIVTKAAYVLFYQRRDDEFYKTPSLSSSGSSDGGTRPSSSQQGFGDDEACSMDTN
Outline: as §1

Measured: log2 ratio of Biotin-Ahx-Ub-VS probe labelling

Sequence of USP34 (Q70CQ2 whole entry, the tested form may be a part): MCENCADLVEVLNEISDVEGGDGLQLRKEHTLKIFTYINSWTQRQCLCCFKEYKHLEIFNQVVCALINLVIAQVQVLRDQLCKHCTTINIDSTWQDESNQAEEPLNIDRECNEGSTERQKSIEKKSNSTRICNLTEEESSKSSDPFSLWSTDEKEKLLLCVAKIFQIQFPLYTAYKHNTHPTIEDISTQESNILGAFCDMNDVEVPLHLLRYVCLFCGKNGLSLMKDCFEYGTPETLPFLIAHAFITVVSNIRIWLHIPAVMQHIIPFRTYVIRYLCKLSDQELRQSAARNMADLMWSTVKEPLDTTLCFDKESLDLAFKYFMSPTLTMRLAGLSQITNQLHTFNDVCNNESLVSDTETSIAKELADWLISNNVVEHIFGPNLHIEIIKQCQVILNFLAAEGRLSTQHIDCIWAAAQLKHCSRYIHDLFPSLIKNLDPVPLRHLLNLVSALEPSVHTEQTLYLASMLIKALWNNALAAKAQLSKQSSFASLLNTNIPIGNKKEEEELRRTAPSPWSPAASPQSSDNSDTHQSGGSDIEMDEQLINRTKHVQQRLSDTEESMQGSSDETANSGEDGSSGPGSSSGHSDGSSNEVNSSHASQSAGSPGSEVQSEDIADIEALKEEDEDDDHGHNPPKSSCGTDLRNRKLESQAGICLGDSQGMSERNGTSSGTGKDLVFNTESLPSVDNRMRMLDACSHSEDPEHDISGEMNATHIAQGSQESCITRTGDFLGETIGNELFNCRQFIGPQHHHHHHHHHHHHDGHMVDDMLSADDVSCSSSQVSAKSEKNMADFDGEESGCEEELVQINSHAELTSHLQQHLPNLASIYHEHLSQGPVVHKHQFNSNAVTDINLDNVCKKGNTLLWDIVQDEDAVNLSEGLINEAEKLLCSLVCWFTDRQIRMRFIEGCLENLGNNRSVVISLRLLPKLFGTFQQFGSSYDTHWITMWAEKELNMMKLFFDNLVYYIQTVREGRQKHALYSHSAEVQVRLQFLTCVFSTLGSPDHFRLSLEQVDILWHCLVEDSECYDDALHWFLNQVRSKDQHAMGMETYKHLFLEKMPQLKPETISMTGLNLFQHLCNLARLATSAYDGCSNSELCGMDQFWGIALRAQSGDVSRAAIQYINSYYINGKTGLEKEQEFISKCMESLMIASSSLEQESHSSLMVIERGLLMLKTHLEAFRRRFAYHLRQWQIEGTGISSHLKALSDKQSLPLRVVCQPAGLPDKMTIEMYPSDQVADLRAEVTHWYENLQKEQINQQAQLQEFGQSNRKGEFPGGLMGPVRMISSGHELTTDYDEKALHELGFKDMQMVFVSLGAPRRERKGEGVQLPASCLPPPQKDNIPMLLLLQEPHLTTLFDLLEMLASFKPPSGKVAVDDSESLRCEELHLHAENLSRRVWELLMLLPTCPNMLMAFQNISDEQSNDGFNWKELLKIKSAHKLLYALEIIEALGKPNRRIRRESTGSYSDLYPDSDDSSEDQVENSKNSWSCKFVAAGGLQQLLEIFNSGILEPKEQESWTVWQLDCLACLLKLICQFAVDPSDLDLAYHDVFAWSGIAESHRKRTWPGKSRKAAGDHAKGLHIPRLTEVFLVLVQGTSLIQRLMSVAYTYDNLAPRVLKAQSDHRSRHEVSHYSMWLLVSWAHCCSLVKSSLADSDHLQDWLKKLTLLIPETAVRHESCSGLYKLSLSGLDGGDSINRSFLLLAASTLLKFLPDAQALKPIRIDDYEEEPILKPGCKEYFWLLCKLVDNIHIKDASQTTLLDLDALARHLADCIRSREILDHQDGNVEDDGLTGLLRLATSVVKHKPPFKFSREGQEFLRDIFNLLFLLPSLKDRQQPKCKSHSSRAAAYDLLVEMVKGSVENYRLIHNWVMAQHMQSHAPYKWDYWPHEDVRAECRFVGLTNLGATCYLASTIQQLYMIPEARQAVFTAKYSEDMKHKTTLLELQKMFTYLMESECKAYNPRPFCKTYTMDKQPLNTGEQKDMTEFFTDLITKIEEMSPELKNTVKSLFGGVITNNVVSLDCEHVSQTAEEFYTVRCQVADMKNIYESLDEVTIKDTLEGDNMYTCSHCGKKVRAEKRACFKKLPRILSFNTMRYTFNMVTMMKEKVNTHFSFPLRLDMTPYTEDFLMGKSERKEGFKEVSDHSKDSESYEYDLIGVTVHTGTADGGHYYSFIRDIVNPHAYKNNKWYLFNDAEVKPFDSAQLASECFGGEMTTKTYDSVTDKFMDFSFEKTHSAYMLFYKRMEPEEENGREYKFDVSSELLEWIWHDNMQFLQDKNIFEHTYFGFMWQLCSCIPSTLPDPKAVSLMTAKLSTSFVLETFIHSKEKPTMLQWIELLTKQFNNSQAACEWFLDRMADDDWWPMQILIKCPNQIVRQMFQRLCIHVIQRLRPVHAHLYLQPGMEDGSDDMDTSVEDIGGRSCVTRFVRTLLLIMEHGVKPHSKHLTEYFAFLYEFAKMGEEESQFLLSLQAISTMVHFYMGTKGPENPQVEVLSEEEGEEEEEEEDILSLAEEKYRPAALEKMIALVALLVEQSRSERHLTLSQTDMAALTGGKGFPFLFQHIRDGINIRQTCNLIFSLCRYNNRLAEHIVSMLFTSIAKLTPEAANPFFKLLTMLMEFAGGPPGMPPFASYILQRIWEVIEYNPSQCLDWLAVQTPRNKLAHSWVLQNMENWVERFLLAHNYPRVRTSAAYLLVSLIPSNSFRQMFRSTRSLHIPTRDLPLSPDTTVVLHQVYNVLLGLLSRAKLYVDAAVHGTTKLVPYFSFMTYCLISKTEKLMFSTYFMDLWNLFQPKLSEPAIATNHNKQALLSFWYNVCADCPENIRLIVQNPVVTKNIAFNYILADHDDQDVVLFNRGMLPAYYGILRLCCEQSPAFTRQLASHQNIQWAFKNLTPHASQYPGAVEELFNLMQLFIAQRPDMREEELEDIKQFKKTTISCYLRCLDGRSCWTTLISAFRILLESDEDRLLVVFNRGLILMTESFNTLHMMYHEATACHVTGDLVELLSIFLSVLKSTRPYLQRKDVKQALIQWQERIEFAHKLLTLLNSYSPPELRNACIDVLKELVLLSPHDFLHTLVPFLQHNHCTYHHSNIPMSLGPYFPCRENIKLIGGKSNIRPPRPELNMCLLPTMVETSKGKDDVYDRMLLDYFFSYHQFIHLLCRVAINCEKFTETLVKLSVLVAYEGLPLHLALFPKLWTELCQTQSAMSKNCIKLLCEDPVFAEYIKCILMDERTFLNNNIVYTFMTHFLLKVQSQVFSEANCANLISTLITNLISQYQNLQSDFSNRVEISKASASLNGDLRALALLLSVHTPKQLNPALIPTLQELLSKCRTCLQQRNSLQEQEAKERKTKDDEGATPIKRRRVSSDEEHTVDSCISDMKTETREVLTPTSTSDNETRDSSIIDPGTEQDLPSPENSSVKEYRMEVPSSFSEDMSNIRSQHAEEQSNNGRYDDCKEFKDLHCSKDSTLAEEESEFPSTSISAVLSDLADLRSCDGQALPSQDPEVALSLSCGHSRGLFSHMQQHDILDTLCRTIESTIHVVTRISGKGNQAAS

NS(=O)(=O)c1ccc(Cl)c(NC(=O)CCl)c1
inactive: [1] -0.381 | [2] -0.132 | [3] 0.0479 | [4] 0.175 | [5] -0.198
